PubChem BioAssay (EPA / NIEHS)
Activity calls are given as the source filed them. How the source made its calls: active means hit-call score of the fitted dose curve at least 0.9, where 1 is the maximum; inactive means score below 0.9.

read-out: Pyruvate Dehydrogenase Kinase 4 (PDK4), PDK4 (gene 5166); assay: LTEA_HepaRG_PDK4: Life Technologies and Expression Analysis (LTEA) Assay for Pyruvate Dehydrogenase Kinase 4 (PDK4) using HepaRG (AID 2283525); conditions: mRNA level, 48 h; actives raise or lower the signal
Procedure: LTEA_HepaRG is a cell based, multiplexed-readout assay that uses HepaRG, a human liver cell line, with measurements taken at 48 hours after chemical dosing on a 96-well plate.LTEA_HepaRG_PDK4 is one of 102 assay component(s) measured in the LTEA HepaRG cell culture assay. It is a marker of Diseases associated with PDK4 including Platelet Glycoprotein Iv Deficiency and Diabetes Mellitus, Noninsulin-Dependent.Data from the assay component LTEA_HepaRG_PDK4 was analyzed into 1 endpoint. This assay endpoint, LTEA_HepaRG_PDK4, was analyzed with bidirectional fitting relative to DMSO as the negative control and baseline of activity. Using a type of inducible reporter, measures of mRNA induction for gain or loss-of-signal activity can be used to understand regulation of transcription factor activity. To generalize the intended target to other relatable targets, this assay endpoint is annotated to the kinase intended target family, where the subfamily is serine/threonine kinase.
A total of 1060 chemcials from the ToxCast library were tested in eight-point concentration-response experiments. Cell culture and cytotoxicity assays were conducted at Thermo Fisher Scientific's Custom Services facility (Madison, WI). A single lot of human HepaRG cells (Thermo Fisher Scientific, Frederick, MD) was used for the cell culture experiments. 96-well format collagen type I coated plates of human HepaRG cells were prepared using established methods. Briefly, cryopreserved HepaRG cells were thawed, plated at a density of approximately 100,000 cells/well in HepaRG Thaw, Plate, and General Purpose media (HPRG770, Thermo Fisher Scientific), and incubated for 48 hours. 0.5% DMSO was selected as vehicle control to balance the requisite need of DMSO in HepaRG cultures to maintain differentiation (for example, baseline metabolism, proportions of hepatocytes vs. cholangiocytes), while enabling further hepatic receptor pathway activation (for example, PXR and CAR) in response to chemical exposure. 48 hours after plating, the culture medium was replaced with HepaRG Serum-Free Incudtion Media. Cells were exposed to each test chemical in duplicate and maintained in CO2 incubators for another 48 hours. Chemical plates were thawed to room temperature and 200x concentrations of treatment groups were prepared. 8-point conentration-reponse curves were made with the highest exposure at 100 uM, followed by half-log dilutions, all in 0.5% DMSO. Each test plate contained variouse controls, induction positive controls (1mM phenobarbital), cytotoxicity positive controls ([…] aflatoxin B1), vehicle controls (0.5% DMSO), and total lysis controls (0.5% DMSO). Cell morphology images were taken using an Essen IncuCyte FLR automated microscope, with six 96-well plates imaged in about 24 minutes. Images were captured and exported and JPEG files. Spent culture media was transfered to black-well plates for the LDH assay, and remaining media was sorted at -80 C for later use. Cells were treated with RLT buffer and frozen until shipped for gene expression analysis. Total RNA was isolated from the cell suspension in 75 uL of Buffer RLT (Qiagen, Germantown, MD 20874) by Quintiles/Expression Analysis (Durham, NC) using a custom isolation procedure. Total RNA from each plate well was transferred to a preamplification plate. Fluidigm's 96.96 Dynamic ArrayTM (Fluidigm, Amsterdam, the Netherlands) technology was used for gene expression analyses by quantitative reverse transcription polymerase chain reaction (qRT-PCR, performed by Quintiles/Expression Analysis, Durham, NC)89. Standard TaqManTM Assays (Applied Biosystems/ThermoFisher Scientific, Foster City, CA) were used to assess the expression of 93 genes selected based on their selectivity and sensitivity to important hepatic receptors known to be modulated by environmental chemicals; importance in human hepatocyte functionality; and hepatotoxicity. […]

SMILES | outcome | AC50
CC=Cc1ccc(O)c(OC)c1 | inactive | 
Cc1ccc(C(C)C)c(O)c1 | inactive | 
CN1CCCC1=O | inactive | 
CC(=O)C(C)=CC1C(C)=CCCC1(C)C (stereo not given) | inactive | 
CCCCCCCCCCCCCO | inactive | 
CC(C)c1ccc(C(=O)N=C(N)N)cc1S(C)(=O)=O |  | 0.362 µM (active)
CC1(C)NC(=O)NC1=O | inactive | 
C[C@]12C=CC(=O)C=C1CC[C@@H]1[C@@H]2C(=O)C[C@@]2(C)[C@H]1CC[C@]2(O)C(=O)CO | inactive | 
Cc1ccccc1Cl | inactive | 
Cc1ccc2ncccc2c1 | inactive | 
Nc1ccc2c(c1)C(=O)c1ccccc1C2=O |  | 13.2 µM (active)
Nc1nc(N)c2nc(CNc3ccc(C(=O)N[C@@H](CCC(=O)O)C(=O)O)cc3)cnc2n1 |  | 0.0967 µM (active)
Oc1ccc2c(c1)OC[C@@H](N1CCC(O)(c3ccc(F)cc3)CC1)[C@H]2O | inactive | 
CNCc1cc(F)ccc1Oc1ccc(Cl)c(Cl)c1 | inactive | 
CCCCN(CCCC)CCCC | inactive | 
COc1ccc(S(=O)(=O)N2C(=O)[C@@](c3ccccc3OC)(N3C[C@H](O)C[C@H]3C(=O)N(C)C)c3cc(Cl)ccc32)c(OC)c1 |  | 13.9 µM (active)
CN[C@H]1CC[C@@H](c2ccc(Cl)c(Cl)c2)c2ccc(S(N)(=O)=O)cc21 |  | 83 µM (active)
CCOc1ccc2c(c1)C(C)=CC(C)(C)N2 | inactive | 
Cc1cc(=O)[nH]c(=S)[nH]1 | inactive | 
C[Si]1(C)O[Si](C)(C)O[Si](C)(C)O[Si](C)(C)O1 | inactive | 

SMILES | outcome | AC50
NS(=O)(=O)c1cc2c(cc1Cl)NCNS2(=O)=O | inactive | 
CN1CCN(Cc2cc(-c3ccc4[nH]c(=O)oc4c3)co2)[C@@H](c2ccc(F)cc2)C1 |  | 88.5 µM (active)
O=C(OCCCCCOC(=O)c1ccccc1)c1ccccc1 |  | 0.309 µM (active)
Cc1ccc(C)c(C)c1 | inactive | 
OC[C@@H](O)[C@@H](O)[C@H](O)[C@H](O)CO | inactive | 
CC(C)(C)c1cc(O)c(C(C)(C)C)cc1O | inactive | 
COc1cc(S(=O)(=O)O)c(C)cc1N=Nc1c(O)ccc2cc(S(=O)(=O)O)ccc12 | inactive | 
CCOC(=O)C(C)(C)Oc1ccc(Cl)cc1 |  | 24.6 µM (active)
Cc1c(C(=O)O)c(O)cc2c1C(=O)c1c(O)c([C@@H]3O[C@H](CO)[C@@H](O)[C@H](O)[C@H]3O)c(O)c(O)c1C2=O | inactive | 
C1CCC(SSC2CCCCC2)CC1 | inactive | 
CC1(C)CC(N=C=O)CC(C)(CN=C=O)C1 (stereo not given) | inactive | 
C=CCc1ccc(O)c(OC)c1 | inactive | 
c1cc(-c2ccncc2)ccn1 | inactive | 
O=C(O)CCCCC(=O)O | inactive | 
CCCCCCCCCCO | inactive | 
Oc1ccc2ccccc2c1N=Nc1ccccc1 |  | 4.28 µM (active)
FC(F)(F)C(F)(F)C(F)(F)C(F)(F)C(F)(F)C(F)(F)CCI | inactive | 
CCCCCC(=O)O | inactive | 
Nc1ccccc1N |  | 81.8 µM (active)
O=c1[nH]cc(F)c(=O)[nH]1 |  | 76 µM (active)
